{"source": "the supplement of paper PMC8728848", "binders": {"B1": {"name": "GST-Gap1 (Streptococcus parasanguinis), A1C3L5 (protein)", "chain": "MFYFVPSWYNGQRQWYYDTPWWFRVKNRMTFDDSVNQVKMFLQGQEEIGLMILNYQPQLRYFLHKQNIFGIYYWSFFDDIQNITRSYTKIIHLKDLNWPEGCEFLYSPFAVVVRLKGEIFAIVNYAEDGNLHSVSFQKNGKVTKDYIFDDRGFLSSILYYDIDERPLYQDYLNINGVWQVREFLKKENDPTPILMINDFSDQTFSKKYYNGWEELIKERLAIFQNNHVENEDVFVLASDTQHNQLVSSIFKEHRKIYSFFGNRFNLENLGQDRISINDATFLVVDTEKNEELLRKTCENLVFKSIPIVRLSPFDSRLRLGHSQTVKEQIIYFHIDNIELDELYSVIAIILELMTLHLDIELRIVTFRQDFQLDLLKTWIIDFIKTNHFEDLLFKQISEGENEIEDEGEIELSRIAMECFTNENQIIKCLDTARLVIDLGIEPDLYTQIASISAGIPQINRVSSDYVIHQKNGLVISDISKLSSAIEFYFDGLFNWNEALIYAVRKMSDYTSGKILKQWKGMLKKK"}}, "assay_in_all_cases": "glycan array binding signal (z-score within array); higher = stronger binding", "settings_in_all_cases": "glycan notation: IUPAC condensed, linker removed", "key": {"[1]": {"molecular_target": "Fuc(a1-2)Gal(b1-3)GlcNAc(b1-3)Gal(b1-4)Glc", "outline": "(§1)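 The binding signal is a Z-score computed within each array. Data were drawn from 3228 arrays in the Consortium for Functional Glycomics database, restricted to those with a known protein sequence. Scores were averaged over arrays of the same protein sequence at different concentrations or buffers, and over linkers, and negative values can be taken as non-binding.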"}, "[2]": {"molecular_target": "Fuc(a1-2)Gal(b1-3)GlcNAc(b1-3)[Gal(b1-4)GlcNAc(b1-6)]Gal(b1-4)Glc", "outline": "as §1"}, "[3]": {"molecular_target": "Fuc(a1-2)Gal(b1-3)[Fuc(a1-4)]GlcNAc(b1-2)Man(a1-3)[Fuc(a1-2)Gal(b1-3)[Fuc(a1-4)]GlcNAc(b1-2)Man(a1-3)]Man(b1-4)GlcNAc(b1-4)GlcNAc", "outline": "as §1"}, "[4]": {"molecular_target": "Fuc(a1-2)Gal(b1-4)GlcNAc(b1-3)Gal(b1-4)GlcNAc", "outline": "as §1"}, "[5]": {"molecular_target": "Fuc(a1-2)Gal(b1-4)[Fuc(a1-3)]GlcNAc(b1-3)GalNAc", "outline": "as §1"}, "[6]": {"molecular_target": "Fuc(a1-2)Gal6S(b1-4)Glc", "outline": "as §1"}, "[7]": {"molecular_target": "Fuc(a1-2)Gal6S(b1-4)Glc6S", "outline": "as §1"}, "[8]": {"molecular_target": "Fuc(a1-2)[Gal(a1-3)]Gal(b1-3)GlcNAc", "outline": "as §1"}, "[9]": {"molecular_target": "Fuc(a1-2)[GalNAc(a1-3)]Gal(b1-4)[Fuc(a1-3)]GlcNAc(b1-3)GalNAc", "outline": "as §1"}, "[10]": {"molecular_target": "Fuc(a1-3)[GalNAc(b1-4)]GlcNAc", "outline": "as §1"}, "[11]": {"molecular_target": "Gal(b1-3)Gal(b1-4)GlcNAc", "outline": "as §1"}, "[12]": {"molecular_target": "Gal(b1-3)Gal(b1-4)GlcNAc(b1-2)Man(a1-3)[Gal(b1-3)Gal(b1-4)GlcNAc(b1-2)Man(a1-6)]Man(b1-4)GlcNAc(b1-4)GlcNAc", "outline": "as §1"}, "[13]": {"molecular_target": "Gal(b1-3)GlcNAc(a1-6)Gal(b1-4)GlcNAc", "outline": "as §1"}, "[14]": {"molecular_target": "Gal(b1-3)GlcNAc(b1-3)Gal(b1-4)GlcNAc(b1-2)[Gal(b1-3)GlcNAc(b1-3)Gal(b1-4)GlcNAc(b1-6)]Man(a1-6)[Gal(b1-3)GlcNAc(b1-3)Gal(b1-4)GlcNAc(b1-2)Man(a1-3)]Man(b1-4)GlcNAc(b1-4)[Fuc(a1-6)]GlcNAc", "outline": "as §1"}, "[15]": {"molecular_target": "Gal(b1-3)GlcNAc(b1-3)Gal(b1-4)GlcNAc(b1-3)Gal(b1-4)GlcNAc(b1-2)[Gal(b1-3)GlcNAc(b1-3)Gal(b1-4)GlcNAc(b1-3)Gal(b1-4)GlcNAc(b1-6)]Man(a1-6)[Gal(b1-3)GlcNAc(b1-3)Gal(b1-4)GlcNAc(b1-3)Gal(b1-4)GlcNAc(b1-2)Man(a1-3)]Man(b1-4)GlcNAc(b1-4)[Fuc(a1-6)]GlcNAc", "outline": "as §1"}, "[16]": {"molecular_target": "Gal(b1-3)GlcNAc(b1-6)GalNAc", "outline": "as §1"}, "[17]": {"molecular_target": "Gal(b1-3)[GlcNAc(b1-6)]GalNAc", "outline": "as §1"}, "[18]": {"molecular_target": "Gal(b1-3)[Neu5Ac(a2-6)]GalNAc", "outline": "as §1"}, "[19]": {"molecular_target": "Gal(b1-3)[Neu5Ac(b2-6)]GalNAc", "outline": "as §1"}, "[20]": {"molecular_target": "Gal(b1-4)GlcNAc(b1-2)[Gal(b1-4)GlcNAc(b1-4)]Man(a1-3)[Gal(b1-4)GlcNAc(b1-2)[Gal(b1-4)GlcNAc(b1-6)]Man(a1-6)]Man(b1-4)GlcNAc(b1-4)GlcNAc", "outline": "as §1"}, "[21]": {"molecular_target": "Gal(b1-4)GlcNAc(b1-2)[Gal(b1-4)GlcNAc(b1-4)]Man(a1-3)[GlcNAc(b1-4)][Gal(b1-4)GlcNAc(b1-2)Man(a1-6)]Man(b1-4)GlcNAc(b1-4)GlcNAc", "outline": "as §1"}, "[22]": {"molecular_target": "Gal(b1-4)GlcNAc(b1-3)Gal(b1-4)GlcNAc(b1-2)Man(a1-3)[Gal(b1-4)GlcNAc(b1-3)Gal(b1-4)GlcNAc(b1-2)Man(a1-6)]Man(b1-4)GlcNAc(b1-4)GlcNAc", "outline": "as §1"}, "[23]": {"molecular_target": "Gal(b1-4)GlcNAc(b1-3)Gal(b1-4)GlcNAc(b1-2)Man(a1-3)[Gal(b1-4)GlcNAc(b1-3)Gal(b1-4)GlcNAc(b1-2)Man(a1-6)]Man(b1-4)GlcNAc(b1-4)[Fuc(a1-6)]GlcNAc", "outline": "as §1"}, "[24]": {"molecular_target": "Gal(b1-4)GlcNAc(b1-3)Gal(b1-4)GlcNAc(b1-2)[Gal(b1-4)GlcNAc(b1-3)Gal(b1-4)GlcNAc(b1-6)]Man(a1-6)[Gal(b1-4)GlcNAc(b1-3)Gal(b1-4)GlcNAc(b1-2)Man(a1-3)]Man(b1-4)GlcNAc(b1-4)[Fuc(a1-6)]GlcNAc", "outline": "as §1"}, "[25]": {"molecular_target": "Gal(b1-4)GlcNAc(b1-3)Gal(b1-4)GlcNAc(b1-3)GalNAc", "outline": "as §1"}, "[26]": {"molecular_target": "Gal(b1-4)GlcNAc(b1-6)[Gal(b1-3)]GalNAc", "outline": "as §1"}}, "note": "About 410 targets per protein were measured; listed, in parts, are those with the strongest signals and a random draw of the rest."}
{"binder": "B1", "values": [{"measurement": "glycan array binding signal (z-score)", "setting": "[1]", "value": -0.291}, {"measurement": "glycan array binding signal (z-score)", "setting": "[2]", "value": 0.111}, {"measurement": "glycan array binding signal (z-score)", "setting": "[3]", "value": 0.383}, {"measurement": "glycan array binding signal (z-score)", "setting": "[4]", "value": -0.608}, {"measurement": "glycan array binding signal (z-score)", "setting": "[5]", "value": 1.32}, {"measurement": "glycan array binding signal (z-score)", "setting": "[6]", "value": -0.647}, {"measurement": "glycan array binding signal (z-score)", "setting": "[7]", "value": -0.485}, {"measurement": "glycan array binding signal (z-score)", "setting": "[8]", "value": 0.152}, {"measurement": "glycan array binding signal (z-score)", "setting": "[9]", "value": 0.024}, {"measurement": "glycan array binding signal (z-score)", "setting": "[10]", "value": 0.035}, {"measurement": "glycan array binding signal (z-score)", "setting": "[11]", "value": 0.416}, {"measurement": "glycan array binding signal (z-score)", "setting": "[12]", "value": 13.5}, {"measurement": "glycan array binding signal (z-score)", "setting": "[13]", "value": -0.654}, {"measurement": "glycan array binding signal (z-score)", "setting": "[14]", "value": 2.25}, {"measurement": "glycan array binding signal (z-score)", "setting": "[15]", "value": 3.43}, {"measurement": "glycan array binding signal (z-score)", "setting": "[16]", "value": 0.494}, {"measurement": "glycan array binding signal (z-score)", "setting": "[17]", "value": -0.334}, {"measurement": "glycan array binding signal (z-score)", "setting": "[18]", "value": 0.3}, {"measurement": "glycan array binding signal (z-score)", "setting": "[19]", "value": -0.046}, {"measurement": "glycan array binding signal (z-score)", "setting": "[20]", "value": -0.809}, {"measurement": "glycan array binding signal (z-score)", "setting": "[21]", "value": 0.833}, {"measurement": "glycan array binding signal (z-score)", "setting": "[22]", "value": 4.81}, {"measurement": "glycan array binding signal (z-score)", "setting": "[23]", "value": 1.2}, {"measurement": "glycan array binding signal (z-score)", "setting": "[24]", "value": 2.87}, {"measurement": "glycan array binding signal (z-score)", "setting": "[25]", "value": 2.15}, {"measurement": "glycan array binding signal (z-score)", "setting": "[26]", "value": 0.095}]}
